Laboratory results from PubChem BioAssay AID743360 (Molecular Libraries Program, Specialized Chemistry Center, …, 2014).
“And” between values parts separate entries of the source, which are not always exact repeats. Equal values may be shown once. Values without a mark were called inactive. The source made the active and inactive calls.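 Rule for the calls: active = calcium retention capacity relative to untreated control above about 1.1 ratio (limit read from the data); inactive = the rest.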

Assay: mitochondrial Ca2+ retention capacity increase – biochemical, dry powder samples, uHTS hits, Calcium Green-5N, dose response (AID 743360)
Settings: isolated mitochondria, Ca retention capacity

**Q.** Which CRC/CRC0 ratio at 12.5 uM (higher = more inhibition) does the source give for `COc1ccc(Cl)c(C(=O)Nc2ccc(CCN3CCCCC3)cc2)c1` here?
**A.** > 1

**Q.** Which CRC/CRC0 ratio at 12.5 uM (higher = more inhibition) does the source give for `COc1ccc(Cl)c(C(=O)Nc2ccc(CN3CCN(C(=O)OC(C)(C)C)CC3)cc2)c1` here?
**A.** 1.37 (active)

**Q.** Which CRC/CRC0 ratio at 12.5 uM (higher = more inhibition) does the source give for `O=C(Nc1ccc(CN2CCCCC2)cc1)c1cccc(Cl)c1` here?
**A.** 1.16 (active)

**Q.** Which CRC/CRC0 ratio at 12.5 uM (higher = more inhibition) does the source give for `COc1ccc(Cl)cc1C(=O)Nc1ccc(N2CCN(C)CC2)cc1` here?
**A.** 1.2 (active)

**Q.** Which CRC/CRC0 ratio at 12.5 uM (higher = more inhibition) does the source give for `O=S(=O)(Nc1ccc(CCN2CCCCC2)cc1)c1cccc(Cl)c1` here?
**A.** 1.12 (active)

**Q.** Which CRC/CRC0 ratio at 12.5 uM (higher = more inhibition) does the source give for `COc1ccc(Cl)cc1S(=O)(=O)Nc1ccc(N2CCN(C)CC2)cc1` here?
**A.** 1.03

**Q.** For `COc1ccc(Cl)c(C(=O)Nc2ccc(CN3CCOCC3)cc2)c1`, which CRC/CRC0 ratio at 12.5 uM (higher = more inhibition) is on record?
**A.** 1.03

**Q.** For `O=C(Nc1ccc(N2CCCCC2)cc1)c1cccc(OCc2ccccc2)c1`, which CRC/CRC0 ratio at 12.5 uM (higher = more inhibition) is on record?
**A.** 1.01

**Q.** Which CRC/CRC0 ratio at 12.5 uM (higher = more inhibition) does the source give for `CCN(CC)c1ccc(NC(=O)c2ccc(OC)c(Cl)c2)cc1` here?
**A.** 0.976

**Q.** With `COc1ccc(Cl)c(C(=O)Nc2ccc(CCN3CCOCC3)cc2)c1` as the compound, how does the CRC/CRC0 ratio at 12.5 uM (higher = more inhibition) read?
**A.** > 1

**Q.** With `CC(C)C1CCN(CCCC(=O)c2ccc(Br)cc2)CC1` as the compound, how does the CRC/CRC0 ratio at 12.5 uM (higher = more inhibition) read?
**A.** 1.16 (active)

**Q.** For `COc1ccc(Cl)cc1C(=O)Nc1ccc(CN2CCN(C(=O)OC(C)(C)C)CC2)cc1`, which CRC/CRC0 ratio at 12.5 uM (higher = more inhibition) is on record?
**A.** 1.33 (active)

**Q.** For `O=C(Nc1cccc(Cl)c1)c1cc(-c2cccc(O)c2)on1`, which CRC/CRC0 ratio at 12.5 uM (higher = more inhibition) is on record?
**A.** 5.47 (active) and 7.74 (active)

**Q.** With `COc1ccc(Cl)cc1S(=O)(=O)Nc1ccc(CCN2CCCCC2)cc1` as the compound, how does the CRC/CRC0 ratio at 12.5 uM (higher = more inhibition) read?
**A.** 1.07

**Q.** For `COc1ccccc1C(=O)Nc1ccc(CN2CCCCC2)cc1`, which CRC/CRC0 ratio at 12.5 uM (higher = more inhibition) is on record?
**A.** 1.05

**Q.** For `COc1ccc(Cl)cc1C(=O)Nc1cccc(CN2CCN(C(=O)OC(C)(C)C)CC2)c1`, which CRC/CRC0 ratio at 12.5 uM (higher = more inhibition) is on record?
**A.** 1.08

**Q.** For `O=C(Nc1cccc(F)c1)c1cc(-c2cccc(O)c2)on1`, which CRC/CRC0 ratio at 12.5 uM (higher = more inhibition) is on record?
**A.** 2.24 (active)

**Q.** Which CRC/CRC0 ratio at 12.5 uM (higher = more inhibition) does the source give for `COc1ccc(Cl)cc1S(=O)(=O)Nc1ccc(CCN2CCN(C)CC2)cc1` here?
**A.** 1.03

**Q.** For `COc1ccc(C(=O)CCN2CCCC(C)C2)cc1` (stereo not drawn), which CRC/CRC0 ratio at 12.5 uM (higher = more inhibition) is on record?
**A.** 1.07

**Q.** Which CRC/CRC0 ratio at 12.5 uM (higher = more inhibition) does the source give for `CCCc1cc(C(=O)Nc2ccc(Br)cc2)no1` here?
**A.** 1.02

**Q.** Which CRC/CRC0 ratio at 12.5 uM (higher = more inhibition) does the source give for `CCCc1cc(C(=O)Nc2c(F)cc(F)cc2Br)no1` here?
**A.** 1.13 (active)

**Q.** With `COc1ccc(Cl)c(C(=O)Nc2ccc(CCN3CCN(C(=O)OC(C)(C)C)CC3)cc2)c1` as the compound, how does the CRC/CRC0 ratio at 12.5 uM (higher = more inhibition) read?
**A.** 1.11 (active)

**Q.** Which CRC/CRC0 ratio at 12.5 uM (higher = more inhibition) does the source give for `CN1CCN(Cc2ccc(NS(=O)(=O)c3cc(Cl)cc(Cl)c3)cc2)CC1` here?
**A.** 1.1

**Q.** Which CRC/CRC0 ratio at 12.5 uM (higher = more inhibition) does the source give for `COc1ccc(Cl)cc1C(=O)Nc1ccccc1` here?
**A.** 1.07

**Q.** With `O=C(Nc1cccc(Cl)c1Cl)c1cc(-c2cccc(O)c2)on1` as the compound, how does the CRC/CRC0 ratio at 12.5 uM (higher = more inhibition) read?
**A.** 4 (active)

**Q.** With `COc1ccc(Cl)cc1S(=O)(=O)Nc1ccc(CN2CCN(C)CC2)cc1` as the compound, how does the CRC/CRC0 ratio at 12.5 uM (higher = more inhibition) read?
**A.** 1.03

**Q.** Which CRC/CRC0 ratio at 12.5 uM (higher = more inhibition) does the source give for `O=C(Nc1cccc(Cl)c1)c1cc(-c2ccccc2)on1` here?
**A.** > 1

**Q.** With `COc1ccc(Cl)c(C(=O)Nc2ccc(CCN3CCN(C)CC3)cc2)c1` as the compound, how does the CRC/CRC0 ratio at 12.5 uM (higher = more inhibition) read?
**A.** > 1

**Q.** For `COc1ccc(Cl)c(C(=O)Nc2cccc(CN3CCN(C(=O)OC(C)(C)C)CC3)c2)c1`, which CRC/CRC0 ratio at 12.5 uM (higher = more inhibition) is on record?
**A.** 1.04

**Q.** Which CRC/CRC0 ratio at 12.5 uM (higher = more inhibition) does the source give for `CN1CCN(CCc2ccc(NC(=O)c3cccc(OCc4ccccc4)c3)cc2)CC1` here?
**A.** 2.05 (active)

**Q.** For `O=C(Nc1ccc(CN2CCCCC2)cc1)c1cc(Cl)cc(OCc2ccccc2)c1`, which CRC/CRC0 ratio at 12.5 uM (higher = more inhibition) is on record?
**A.** 22.7 (active)

**Q.** With `Cc1cc(NC(=O)c2cc(-c3ccc(F)cc3)on2)no1` as the compound, how does the CRC/CRC0 ratio at 12.5 uM (higher = more inhibition) read?
**A.** > 1

**Q.** Which CRC/CRC0 ratio at 12.5 uM (higher = more inhibition) does the source give for `COc1ccc(NC(=O)c2cc(Cl)cc(Cl)c2OC)cc1` here?
**A.** > 1
